# Reference: ChEMBL document CHEMBL2218924, “A broad activity screen in support of a chemogenomic map for kinase signalling research and drug discovery” (Biochem J, 2013)
# What was measured:
# [1] = target: Proto-oncogene tyrosine-protein kinase Src (Homo sapiens) (UniProt P12931); settings: at 1 µM
# [2] = target: Proto-oncogene tyrosine-protein kinase Src (Homo sapiens) (UniProt P12931); settings: at 10 µM
# [3] = target: Serine/threonine-protein kinase Nek6 (Homo sapiens) (UniProt Q9HC98); settings: at 1 µM
# Chain of Serine/threonine-protein kinase Nek6 (Homo sapiens) (Q9HC98 whole entry): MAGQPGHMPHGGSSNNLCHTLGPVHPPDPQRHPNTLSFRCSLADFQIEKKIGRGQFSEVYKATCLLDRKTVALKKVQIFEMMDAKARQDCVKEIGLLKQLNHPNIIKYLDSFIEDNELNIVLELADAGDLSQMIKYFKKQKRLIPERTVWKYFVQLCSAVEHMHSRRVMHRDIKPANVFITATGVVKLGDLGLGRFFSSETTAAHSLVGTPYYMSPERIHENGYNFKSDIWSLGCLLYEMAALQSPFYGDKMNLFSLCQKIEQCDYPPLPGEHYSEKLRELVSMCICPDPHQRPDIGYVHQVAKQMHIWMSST
# [4] = target: Serine/threonine-protein kinase Nek6 (Homo sapiens) (UniProt Q9HC98); settings: at 10 µM
# [5] = target: Serine/threonine-protein kinase mTOR (Homo sapiens) (UniProt P42345); settings: at 1 µM
# [6] = target: Ribosomal protein S6 kinase beta-1 (Homo sapiens) (UniProt P23443); settings: at 10 µM
# Chain of Ribosomal protein S6 kinase beta-1 (Homo sapiens) (P23443 whole entry, looked up): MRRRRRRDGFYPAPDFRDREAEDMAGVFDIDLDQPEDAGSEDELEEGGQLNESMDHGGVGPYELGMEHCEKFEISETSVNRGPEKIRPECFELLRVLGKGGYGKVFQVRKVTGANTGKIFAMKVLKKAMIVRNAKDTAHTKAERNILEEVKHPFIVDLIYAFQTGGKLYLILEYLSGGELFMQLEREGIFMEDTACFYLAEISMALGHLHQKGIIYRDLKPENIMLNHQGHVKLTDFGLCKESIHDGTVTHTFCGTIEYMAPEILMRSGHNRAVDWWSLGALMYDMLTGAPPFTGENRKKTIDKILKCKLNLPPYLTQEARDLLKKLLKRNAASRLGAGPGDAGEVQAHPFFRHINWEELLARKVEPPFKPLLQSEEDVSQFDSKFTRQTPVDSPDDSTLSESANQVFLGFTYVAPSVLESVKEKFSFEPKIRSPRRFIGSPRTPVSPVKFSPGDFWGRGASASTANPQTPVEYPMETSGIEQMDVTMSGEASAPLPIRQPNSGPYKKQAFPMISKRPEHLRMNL
# [7] = target: Serine/threonine-protein kinase Nek7 (Homo sapiens) (UniProt Q8TDX7); settings: at 10 µM
# Chain of Serine/threonine-protein kinase Nek7 (Homo sapiens) (Q8TDX7 whole entry, looked up): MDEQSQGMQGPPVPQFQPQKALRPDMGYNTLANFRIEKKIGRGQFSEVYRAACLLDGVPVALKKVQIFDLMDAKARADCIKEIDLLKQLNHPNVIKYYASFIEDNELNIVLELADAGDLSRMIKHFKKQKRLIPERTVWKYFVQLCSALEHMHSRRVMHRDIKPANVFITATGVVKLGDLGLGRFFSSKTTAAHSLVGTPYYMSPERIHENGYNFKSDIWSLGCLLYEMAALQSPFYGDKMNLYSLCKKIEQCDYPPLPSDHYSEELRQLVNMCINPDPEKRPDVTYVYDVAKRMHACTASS
# [8] = target: T1, Serine/threonine-protein kinase NLK (Homo sapiens) (UniProt Q9UBE8); settings: at 1 µM
# T1 sequence (whole entry): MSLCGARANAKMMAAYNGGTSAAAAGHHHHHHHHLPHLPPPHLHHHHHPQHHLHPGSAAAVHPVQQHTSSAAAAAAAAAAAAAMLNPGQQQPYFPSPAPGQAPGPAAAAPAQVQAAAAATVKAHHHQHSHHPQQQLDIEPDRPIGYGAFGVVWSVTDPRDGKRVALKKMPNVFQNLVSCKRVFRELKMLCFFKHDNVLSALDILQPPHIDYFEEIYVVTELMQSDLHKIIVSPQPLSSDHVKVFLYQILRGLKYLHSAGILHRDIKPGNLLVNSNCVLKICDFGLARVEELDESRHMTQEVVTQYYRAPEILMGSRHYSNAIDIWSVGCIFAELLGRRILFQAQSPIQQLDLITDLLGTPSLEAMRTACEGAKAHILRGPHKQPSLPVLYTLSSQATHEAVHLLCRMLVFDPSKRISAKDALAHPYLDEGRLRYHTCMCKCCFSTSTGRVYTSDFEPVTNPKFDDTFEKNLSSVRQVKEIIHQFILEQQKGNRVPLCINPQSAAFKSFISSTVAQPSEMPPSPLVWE
# [9] = target: Serine/threonine-protein kinase PAK 2 (Homo sapiens) (UniProt Q13177); settings: at 1 µM
# Chain of Serine/threonine-protein kinase PAK 2 (Homo sapiens) (Q13177 whole entry): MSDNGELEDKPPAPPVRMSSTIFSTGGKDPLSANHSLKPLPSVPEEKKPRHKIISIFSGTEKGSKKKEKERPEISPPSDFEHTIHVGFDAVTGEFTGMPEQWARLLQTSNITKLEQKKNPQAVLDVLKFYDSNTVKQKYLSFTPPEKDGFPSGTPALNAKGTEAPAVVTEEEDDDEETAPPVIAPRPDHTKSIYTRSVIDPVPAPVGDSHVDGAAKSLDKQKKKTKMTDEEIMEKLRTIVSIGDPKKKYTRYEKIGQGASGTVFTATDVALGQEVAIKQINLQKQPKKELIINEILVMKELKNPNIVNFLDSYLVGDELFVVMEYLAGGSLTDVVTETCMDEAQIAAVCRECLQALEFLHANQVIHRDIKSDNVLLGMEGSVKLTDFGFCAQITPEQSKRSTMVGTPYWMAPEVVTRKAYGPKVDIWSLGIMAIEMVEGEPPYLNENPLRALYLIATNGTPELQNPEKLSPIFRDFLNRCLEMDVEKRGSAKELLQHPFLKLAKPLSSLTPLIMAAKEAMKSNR
# [10] = target: Serine/threonine-protein kinase PAK 2 (Homo sapiens) (UniProt Q13177); settings: at 10 µM
# [11] = target: Serine/threonine-protein kinase mTOR (Homo sapiens) (UniProt P42345); settings: at 1 µM; remark: listed apart in the source
# [12] = target: Serine/threonine-protein kinase mTOR (Homo sapiens) (UniProt P42345); settings: at 10 µM
# [13] = target: Ribosomal protein S6 kinase beta-1 (Homo sapiens) (UniProt P23443); settings: at 1 µM
# [14] = target: T1, Serine/threonine-protein kinase NLK (Homo sapiens); settings: at 10 µM
# [15] = target: Mast/stem cell growth factor receptor Kit (Homo sapiens) (UniProt P10721); settings: at 10 µM
# Chain of Mast/stem cell growth factor receptor Kit (Homo sapiens) (P10721 whole entry): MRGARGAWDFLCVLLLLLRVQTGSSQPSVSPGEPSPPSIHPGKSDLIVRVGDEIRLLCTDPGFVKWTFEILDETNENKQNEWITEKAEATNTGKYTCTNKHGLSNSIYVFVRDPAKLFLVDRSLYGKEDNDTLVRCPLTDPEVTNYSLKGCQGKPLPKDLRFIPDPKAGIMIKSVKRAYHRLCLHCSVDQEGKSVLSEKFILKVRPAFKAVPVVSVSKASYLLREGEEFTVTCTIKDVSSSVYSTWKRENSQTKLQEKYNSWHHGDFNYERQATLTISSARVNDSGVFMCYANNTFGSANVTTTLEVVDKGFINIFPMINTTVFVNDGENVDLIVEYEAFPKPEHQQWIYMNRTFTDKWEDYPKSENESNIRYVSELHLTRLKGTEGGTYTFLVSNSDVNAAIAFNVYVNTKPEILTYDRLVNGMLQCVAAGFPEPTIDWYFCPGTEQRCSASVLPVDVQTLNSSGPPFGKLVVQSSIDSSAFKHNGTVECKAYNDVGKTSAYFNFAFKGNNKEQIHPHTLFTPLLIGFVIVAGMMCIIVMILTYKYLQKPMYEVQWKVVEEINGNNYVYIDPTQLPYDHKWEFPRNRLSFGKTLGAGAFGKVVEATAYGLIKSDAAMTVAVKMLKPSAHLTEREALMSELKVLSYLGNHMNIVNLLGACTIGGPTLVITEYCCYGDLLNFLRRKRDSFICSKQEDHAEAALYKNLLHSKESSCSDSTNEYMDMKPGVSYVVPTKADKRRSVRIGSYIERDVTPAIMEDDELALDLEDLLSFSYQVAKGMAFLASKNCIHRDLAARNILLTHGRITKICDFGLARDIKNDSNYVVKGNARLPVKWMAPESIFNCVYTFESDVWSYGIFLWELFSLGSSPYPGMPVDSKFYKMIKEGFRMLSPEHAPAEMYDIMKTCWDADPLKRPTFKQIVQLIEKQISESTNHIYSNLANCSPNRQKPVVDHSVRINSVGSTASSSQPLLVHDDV
# [16] = target: Serine/threonine-protein kinase Nek7 (Homo sapiens) (UniProt Q8TDX7); settings: at 1 µM
# [17] = target: Serine/threonine-protein kinase mTOR (Homo sapiens) (UniProt P42345); settings: at 10 µM; remark: listed apart in the source
# [18] = target: Mast/stem cell growth factor receptor Kit (Homo sapiens) (UniProt P10721); settings: at 1 µM
structure (smiles),measurement,setting,value
COc1ccc(CNC(=O)Nc2ncc([N+](=O)[O-])s2)cc1,residual activity,[1],60%
same,residual activity,[2],38%
same,residual activity,[3],114% (inactive)
same,residual activity,[4],103%
CCCCc1c(-c2ccc(OC)cc2)[nH]c2nccnc12,residual activity,[1],61%
same,residual activity,[2],41%
same,residual activity,[5],108%
same,residual activity,[6],70%
same,residual activity,[3],113% (inactive)
same,residual activity,[4],100%
same,residual activity,[7],112% (inactive)
same,residual activity,[8],83%
same,residual activity,[9],112%
same,residual activity,[10],103%
Nc1n[nH]c2nc3ccccc3nc12,residual activity,[2],83%
same,residual activity,[11],80%
same,residual activity,[12],84%
same,residual activity,[13],78%
same,residual activity,[6],47%
same,residual activity,[8],97%
same,residual activity,[14],91%
O=C(O)/C=C/c1cc(Br)c(Br)c(Br)c1Br,residual activity,[15],103%
same,residual activity,[2],82%
same,residual activity,[11],104%
same,residual activity,[12],70%
same,residual activity,[13],84%
same,residual activity,[6],70%
same,residual activity,[3],96% (inactive)
same,residual activity,[4],86%
same,residual activity,[9],97%
same,residual activity,[10],95%
O=C1Cc2c([nH]c3ccc(Br)cc23)-c2ccccc2N1,residual activity,[13],66%
same,residual activity,[6],53%
same,residual activity,[16],100% (inactive)
same,residual activity,[7],94% (inactive)
same,residual activity,[8],83%
same,residual activity,[14],54%
same,residual activity,[9],91%
same,residual activity,[10],75%
NC(=O)c1cccc(-c2cc(Nc3ccc(OC(F)(F)F)cc3)ncn2)c1,residual activity,[1],87%
same,residual activity,[2],98%
same,residual activity,[11],94%
same,residual activity,[12],92%
same,residual activity,[13],97%
same,residual activity,[6],74%
same,residual activity,[8],94%
same,residual activity,[14],40%
O=C(Nc1nc2ccccc2n1CCN1CCOCC1)c1cccc([N+](=O)[O-])c1,residual activity,[11],108%
same,residual activity,[12],111%
O=c1c(-c2ccc(F)cc2)c(-c2ccncc2)[nH]n1-c1ccc(Cl)cc1,residual activity,[2],79%
same,residual activity,[5],125%
same,residual activity,[17],70%
same,residual activity,[13],129%
same,residual activity,[3],101% (inactive)
same,residual activity,[8],42%
same,residual activity,[14],12%
O=c1cc(N2CCOCC2)oc2c1ccc1ccccc12,residual activity,[15],100%
same,residual activity,[1],92%
same,residual activity,[2],90%
same,residual activity,[11],95%
same,residual activity,[12],93%
same,residual activity,[17],107%
same,residual activity,[13],74%
same,residual activity,[6],41%
same,residual activity,[3],100% (inactive)
same,residual activity,[4],106%
same,residual activity,[16],103% (inactive)
same,residual activity,[7],95% (inactive)
same,residual activity,[8],108%
same,residual activity,[14],80%
same,residual activity,[9],97%
same,residual activity,[10],89%
O=S(=O)(NCCNC/C=C/c1ccc(Br)cc1)c1cccc2cnccc12,residual activity,[17],62%
same,residual activity,[13],13%
same,residual activity,[6],5%
NC(=O)c1ccc(-c2nc(-c3ccc4c(c3)OCCO4)c(-c3ccccn3)[nH]2)cc1,residual activity,[1],96%
same,residual activity,[2],94%
same,residual activity,[11],100%
same,residual activity,[12],84%
same,residual activity,[17],85%
same,residual activity,[13],74%
same,residual activity,[6],86%
N#Cc1c(NC(=O)c2cccc3ccccc23)sc2c1CCCC2,residual activity,[15],94%
same,residual activity,[13],91%
same,residual activity,[6],68%
same,residual activity,[4],93%
same,residual activity,[9],93%
O=C1NC(=O)C(c2c[nH]c3ccccc23)=C1c1c[nH]c2ccccc12,residual activity,[1],98%
same,residual activity,[2],76%
same,residual activity,[13],48%
same,residual activity,[6],5%
same,residual activity,[3],117% (inactive)
same,residual activity,[4],127%
same,residual activity,[14],71%
O=S(=O)(c1cccc2cnccc12)N1CCCNCC1,residual activity,[6],25%
O=c1cc(N2CCOCC2)oc2c(-c3ccccc3)cccc12,residual activity,[11],24%
same,residual activity,[12],27%
same,residual activity,[6],63%
same,residual activity,[14],72%
COc1ccc(Cl)cc1NC(=O)Nc1cc(C)nc2ccccc12,residual activity,[13],97%
same,residual activity,[6],62%
same,residual activity,[8],99%
same,residual activity,[14],82%
N#C/C(=C\c1ccc(O)c(O)c1)C(=O)NCc1ccccc1,residual activity,[15],100%
same,residual activity,[1],87%
same,residual activity,[2],104%
same,residual activity,[6],65%
same,residual activity,[16],101% (inactive)
same,residual activity,[7],125% (inactive)
same,residual activity,[9],103%
same,residual activity,[10],85%
N#C/C(=C1/Nc2ccccc2S1)c1ccnc(NCCc2cccnc2)n1,residual activity,[11],89%
same,residual activity,[12],62%
same,residual activity,[13],72%
same,residual activity,[6],39%
same,residual activity,[3],119% (inactive)
O=C(NC(NC(=S)Nc1ccc(F)c([N+](=O)[O-])c1)C(Cl)(Cl)Cl)C(c1ccccc1)c1ccccc1 (stereo unspecified),residual activity,[1],98%
same,residual activity,[2],83%
same,residual activity,[11],102%
same,residual activity,[12],92%
same,residual activity,[5],88%
same,residual activity,[17],78%
same,residual activity,[13],141%
same,residual activity,[6],99%
same,residual activity,[7],96% (inactive)
same,residual activity,[8],103%
same,residual activity,[14],101%
CC(C)(C)c1nc2c3ccc(F)cc3c3c(=O)[nH]ccc3c2[nH]1,residual activity,[18],119%
same,residual activity,[15],101%
same,residual activity,[13],47%
same,residual activity,[6],44%
same,residual activity,[8],34%
same,residual activity,[14],19%
COc1ccc(COc2ccc(Cc3cnc(N)nc3N)cc2OC)cc1,residual activity,[11],116%
same,residual activity,[12],119%
same,residual activity,[5],120%
same,residual activity,[13],80%
same,residual activity,[6],51%
